The list is not random: actives were taken first. Their share in the collection is about 5.4%.
beta cell repl: inducers of beta-cell replication in MIN6 cells | 0.29% of 330,000 active | proliferation, % at 10 µM | MIN6 cells proliferation, ATPlite luminescence, 48 h; cells starved in 0.2% serum; 100% = growth in 10% serum;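 active means compounds whose signal lies at least 3.5 SD above the mean of all wells on their plate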;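 further: 0% = DMSO-treated cells in low-serum medium and 100% = 10% serum control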
SMARCA2 act: activators of SMARCA2 function; 1% of 370,000 active; activation, % at 9.1 µM; MG213 cells, MMTV-luciferase reporter, dexamethasone, overnight; in the data active means activation above about 7.8%;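 further: 0% = vehicle wells and 100% = reference activator wells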
Exocytosis inh: blocks lytic granule exocytosis; TALL-104 LAMP-1 surface exposure, flow cytometry; cells stimulated with thapsigargin and PMA; inhibition, % at 10 µM; 0.66% of 360,000 active;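 active means inhibition above about 55%, limit read from the data; inconclusive means no clear call, values can overlap the other calls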
GASC-1 inh: human JMJD2C demethylase inhibition; Q9H3R0; GST-JMJD2C(1-420) H3K9me3 demethylation, DELFIA europium; inhibition, % at 2.35 µM; 0.069% of 330,000 active; AID 2099;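 active means more than half of a compound's replicate wells show inhibition beyond 50%, single wells judged on their own value; inconclusive means some, but no more than half, of replicates pass 50% inhibition; inactive means no replicate passes 50% inhibition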;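 further: signal counts dimethyl H3K9 product captured on neutravidin plate; 0% = median of DMSO wells and 100% = 0.3 times that DMSO median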
M18AAP inhibitor: PfM18AAP enzyme inhibition; recombinant PfM18AAP, H-Glu-NHMec fluorogenic cleavage; inhibition, % at 7.35 µM; 1.2% of 290,000 active; AID 1822;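 active means inhibition above the campaign mean inhibition over all tested compounds plus 3 SD, cut at about 28% in these data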;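 further: 0% = plate median of test compound wells and 100% = 2 mM ZnCl2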
ALR inh: inhibitors of human sulfhydryl oxidase ALR; 3.8% of 290,000 active; purified ALR, DTT oxidation, H2O2 HRP-luminol luminescence; inhibition, % (no concentration beside the values);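 active means mean replicate inhibition above about 79%, with every replicate also reaching it, limit read from the data; inconclusive means only one of the two criteria met; inactive means mean below limit and not every replicate reaching it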
Target sequence (P55789 whole entry, looked up): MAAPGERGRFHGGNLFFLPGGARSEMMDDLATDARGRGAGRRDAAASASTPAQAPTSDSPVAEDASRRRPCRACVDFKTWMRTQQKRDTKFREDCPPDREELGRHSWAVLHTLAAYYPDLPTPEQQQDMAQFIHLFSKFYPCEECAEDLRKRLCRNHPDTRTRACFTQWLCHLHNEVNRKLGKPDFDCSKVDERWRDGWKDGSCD
* marks the source's active call; other numbers are inactive results; ? = inconclusive; · = not tested or not shown.

SMILES	beta cell repl	SMARCA2 act	Exocytosis inh	GASC-1 inh	M18AAP inhibitor	ALR inh
COC(=O)C[C@H]1CC[C@@H]2[C@H](COC[C@H](O)CN2S(=O)(=O)c2ccccc2OC)O1	·	-4	8	·	·	·
CC1(c2nnnn2C2CCCCC2)CSCC(=O)N1CCc1ccc(O)cc1 (configuration not stated)	·	1	·	·	·	·
CCc1ccc(NC(=O)c2nc(S(=O)(=O)Cc3ccccc3)ncc2Cl)cc1	-8	-13	36	-10	-39	-5
COc1ccc(-c2nc(CS(=O)CC(=O)N3CCOCC3)c(C)o2)cc1OC (configuration not stated)	1	-1	-2	9	1	100*
CCOC(=O)c1c(C)[nH]c(C(=O)C(C)OC(=O)c2ccc(NC(=O)CC#N)cc2)c1C (configuration not stated)	-6	-1	4	-6	·	99*
Cc1nc2ccc(NC(=O)c3ccccc3)cc2s1	-2	4	-1	5	-3	1
Cc1cc(C)n2nc(SCC(=O)Nc3ccc(O)cc3)nc2n1	0	-1	7	12	4	99*
O=C(/C=C/c1ccc([N+](=O)[O-])cc1)N(c1ccccn1)C1CCCCC1	-4	-2	2	0	43*	·
COc1ccc(C(CC(=O)c2ccccc2)C2CCCCC2=O)cc1 (configuration not stated)	1	-1	-3	2	0	0
COC(=O)c1ccc(C(=O)OC)c(NC(=S)N2CCN(c3ccccc3)CC2)c1	-1	-2	12	3	-4	2
CC(C)/C=C1\CC/C(=C\c2ccc(N(C)C)cc2)C1=O	0	1	56*	0	-1	·
COc1ccc(OC)c(S(=O)(=O)N(CC(=O)NC2CCC(C)CC2)c2cc(C)cc(C)c2)c1 (configuration not stated)	·	0	·	·	·	·
CC(C)(C)OC(=O)NCc1cc(F)ccc1/C=C/S(=O)(=O)NC1CCCC1	·	1	·	·	·	·
COc1cc(-n2c3nc4ccccc4nc3c3c(=O)n(Cc4ccco4)cnc32)cc(OC)c1OC	·	·	·	·	8	·
CCOc1ccc(/C=N/n2cc(-c3ccccc3)[nH]c2=S)cc1	-4	-2	0	5	54*	11
Cc1ccc(S(=O)(=O)NNc2ccccc2)cc1	-3	·	-2	9	-11	100*
Cc1ccn2c(NC3CCCC3)c(-c3ccsc3)nc2c1	0	-3	1	10	4	89*
CCOc1ccc(N(CC(=O)Nc2c(C)n(C)n(-c3ccccc3)c2=O)S(=O)(=O)c2ccc(C(C)(C)C)cc2)cc1	·	0	·	·	·	·
COc1cc(/C=N/NC(=O)c2nc(-c3ccccc3)n(-c3ccccc3)n2)ccc1O	-1	-3	8	2	2	85*
CCNC(=O)N(C)[C@H]1C[C@H]2c3[nH]c4c(-c5cccc(C)c5)cccc4c3CCN2C(=O)[C@H]1[C@H](C)O	·	-2	·	·	·	·
COc1cc(/C=C/c2nc(-c3ccccc3O)n[nH]2)cc(OC)c1OC	0	-2	98*	-6	-1	·
O=C(NCC1CC1)c1cccs1	·	-1	3	·	·	·
COC1OC(COCc2ccccc2)C2OC(C)(C)OC2C1O (configuration not stated)	·	1	·	·	·	·
O=C(CSCc1ccccc1)Nc1cccc(C(=O)Nc2ccccc2C(=O)O)c1	-1	1	4	-4	-1	98*
COc1ccc(OC)c(CN2C(=O)c3ccnn3CC2(C)c2nnnn2C2CCCC2)c1 (configuration not stated)	·	-1	·	·	·	·
SMILES	beta cell repl	SMARCA2 act	Exocytosis inh	GASC-1 inh	M18AAP inhibitor	ALR inh
Cc1cc(NC(=O)CSc2c(C)[nH]c3ccccc23)no1	3	-4	-2	-13	8	95*
COc1ccc(-c2nc(CS(=O)CC(=O)N3CCN(C)CC3)c(C)o2)cc1OC (configuration not stated)	-3	6	-1	5	-3	99*
CCOC(=O)N1CCN(c2c(N3CCN(C(=O)OCC)CC3)c(=O)c2=O)CC1	-3	0	-4	7	-1	-2
O=C(NC(=S)Nc1ccc([N+](=O)[O-])cc1O)C1CCCCC1	-6	-2	1	-4	19	-11
Cn1c(=O)c(=O)n(C)c2cc(S(=O)(=O)N3CCCC3C(=O)Nc3ccccc3F)ccc21 (configuration not stated)	-2	0	2	-13	-3	-8
O=C1CCCCN1CCC(=O)N1CCCC(N2CCN(c3ccccc3)CC2)C1 (configuration not stated)	2	3	-7	-2	-1	93*
O=C(O)Cn1cc(C(=S)N2CCOCC2)c2ccccc21	2	-5	-1	-2	-6	98*
CCOC(=O)[C@@]12CN(C(=O)OC(C)(C)C)CC=C1N(Cc1ccc(OC)cc1)C(=O)[C@H]2CC(=O)N1CCCC1	·	2	·	·	·	·
COc1ccc(NC(=O)CSC2=C(C#N)C(c3ccco3)C3=C(CCCC3=O)N2)c(OC)c1 (configuration not stated)	-1	-3	-2	13	15	13
CSc1nnc(NC(=O)c2nc(S(=O)(=O)Cc3ccccc3)ncc2Cl)s1	-8	-13	35	0	-25	97*
Cc1ccc(-c2csc(CC(N)=O)n2)cc1	-2	3	0	2	-1	91*
COc1nc(-c2ccccc2Cl)ccc1C#N	1	-3	-1	0	1	98*
CCc1ccc(/C=C2\SC(=S)N(CCCC(=O)Nc3ccccc3C(=O)O)C2=O)cc1	-6	-5	16	2	-2	97*
CCOc1ncccc1C(=O)Nc1cccc(S(=O)(=O)N2CCCCC2)c1	1	0	5	-10	·	-4
COC(=O)C1CN(Cc2cn(Cc3ccccc3)nn2)CCS(=O)(=O)N1Cc1ccc(F)cc1 (configuration not stated)	·	-4	·	·	·	·
O=C(CSc1nc2ccccc2s1)Nc1ncccn1	0	0	1	-5	0	98*
O=C(Nc1ccccc1)NC1CCCCC1	0	0	-4	3	5	22
COC(=O)c1ccccc1NC(=O)Cn1c(CCC(=O)O)ccc1-c1cccs1	0	-1	-1	-15	-2	32
Oc1ccc(CCc2n[nH]c(=S)n2-c2ccc(F)cc2)cc1	-2	-1	3	0	29*	81*
C[C@@H]1CCN(C2CC2)S(=O)(=O)c2c(cccc2N2CCC[C@@H]2C)O1	·	-1	·	·	·	·
COc1ccc2cnnc(SCC(=O)Nc3ccc(C(=O)O)cc3)c2c1OC	0	3	3	3	-2	99*
CN1CCCCC(NC(=O)c2ccccc2)C1=O (configuration not stated)	·	-1	·	·	·	·
O=C(C1CCCN(S(=O)(=O)c2cnc[nH]2)C1)N1CCN(c2ccc(Cl)cc2)CC1 (configuration not stated)	1	-1	3	-1	-2	96*
Cc1ccc(S(=O)(=O)N(C)C[C@@H]2OCc3cn(nn3)CCCC(=O)N([C@H](C)CO)C[C@H]2C)cc1	·	-3	-3	·	·	·

Screens as filed in PubChem.
